The entries come from a sample that favours hits as a whole.
CHX counter – affects cycloheximide protein synthesis inhibition readout, counter-screen | cell reporter, cycloheximide protein synthesis inhibition counterscreen | max response, % | actives 12% (n = 300,000) | AID 2314; in the data active = max response mostly above about 13%, no sharp cut-off; inactive = mostly below about 14%; also: read at 38.3 µM for the half of the compounds with a filed dose
SARS PLpro yeast-1 – inhibitors of SARS-CoV papain-like protease in yeast; actives 0.19% (n = 330,000); S. cerevisiae expressing SARS-CoV PLpro, growth rescue; Potency, µM (doses to about 32.9 µM), actives largely listed as activators; AID 485353; calls by dose curve; also: nearly all actives have a fitted effect of over 55% in size
Shiga toxin inh – Shiga toxin inhibition; Vero cells, Shiga toxin protein synthesis inhibition reporter; inhibition, % at 38.7 µM; actives 9.2% (n = 290,000); AID 2315; in the data active = inhibition mostly above about 28%, no sharp cut-off; inactive = mostly below about 43%
AMA1 RON2 block – disrupts binding of P. falciparum AMA1 to RON2; AlphaScreen AMA1-biotinylated RON2 peptide binding; Potency, µM (titrated, usually from 58.2 µM), hits mostly inhibitors; actives 0.2% (n = 360,000); also: nearly all actives have a fitted effect of over 45% in size
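AMA1 (3D7) with his tag at 25 nM final met compounds first, then biotinylated RON2 peptide at 25 nM; detection used donor plus acceptor beads, 10 µg/mL apiece, read by AlphaScreen after 30 min at room temperature.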
AmpC detergent – blocks E. coli AmpC beta-lactamase in detergent assay; P00811; AmpC hydrolysis of nitrocefin, absorbance 480 nm, 0.01% Triton; Potency, µM (series often up to 114 µM), usual class: inhibitors; actives 0.041% (n = 370,000); also: nearly all actives have a fitted effect of over 25% in size
Target sequence (P00811 whole entry, looked up): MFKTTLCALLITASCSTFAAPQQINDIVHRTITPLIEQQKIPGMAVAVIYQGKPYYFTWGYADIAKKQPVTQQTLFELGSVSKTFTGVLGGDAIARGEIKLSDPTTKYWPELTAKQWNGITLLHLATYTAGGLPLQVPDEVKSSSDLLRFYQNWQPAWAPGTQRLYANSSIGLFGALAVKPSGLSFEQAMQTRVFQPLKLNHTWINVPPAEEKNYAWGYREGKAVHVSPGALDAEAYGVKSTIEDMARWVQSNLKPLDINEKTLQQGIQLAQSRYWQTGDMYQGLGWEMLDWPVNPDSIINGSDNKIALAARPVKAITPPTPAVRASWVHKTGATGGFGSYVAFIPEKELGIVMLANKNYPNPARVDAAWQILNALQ
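AmpC (5.3 nM in the dispensed reagent) in 20 mM phosphate pH 7.0 with 0.01% (detergent screen) or 0.0001% Triton X-100 was preincubated with compounds for 15 min at room temperature. Nitrocefin was then added from an 800 uM solution, and hydrolysis was followed at 480 nm.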
AmpC no deterg – blocks E. coli AmpC beta-lactamase in detergent-free assay | P00811 | AmpC nitrocefin hydrolysis, absorbance 480 nm, 0.0001% Triton | Potency, µM (highest dose often 57.1 µM), actives largely listed as inhibitors | actives 0.52% (n = 330,000) | AID 485341; also: nearly all actives have a fitted effect of over 20% in size
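AmpC (5.3 nM in the dispensed reagent) in 20 mM phosphate pH 7.0 with 0.01% (detergent screen) or 0.0001% Triton X-100 was preincubated with compounds for 15 min at room temperature. Nitrocefin was then added from an 800 uM solution, and hydrolysis was followed at 480 nm.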
SARS PLpro yeast-2 – Rescues yeast growth by inhibiting SARS-CoV PLpro; actives 19% (n = 1,000); calls only; shares compounds with SARS PLpro yeast-1; yeast expressing SARS-CoV PLpro, growth phenotype rescue; call rule not given here
A number is an active result; n = inactive; u = inconclusive; x = no result shown; + = active, no number; [ ] = dose if it differs, or a comment. Unless noted, calls follow the shape of the dose curve; as a rule, active = well fitted curve in the direction sought with a large enough effect; inconclusive = small, poorly fitted or top-dose-only effect, or another doubt; inactive = no such curve, though single readings can be large; an effect the other way counts as inactive or inconclusive.

SMILES	CHX counter	SARS PLpro yeast-1	Shiga toxin inh	AMA1 RON2 block	AmpC detergent	AmpC no deterg	SARS PLpro yeast-2
CCOC(=O)C1(Cc2cccc(Cl)c2)CCCN(C(=O)c2ccc(C)nc2)C1 (stereo not given)	n	n	n	n	n	n	x
CC(O)CNc1nc2c(c(=O)n(Cc3ccc(Cl)c(Cl)c3)c(=O)n2C)n1C (stereo not given)	n	n	n	n	n	n	x
Nc1nnc(CC2=CCCCC2)s1	n	n	n	n	n	n	x
CCOc1ccc2nc3sc(C(=O)N4CCOCC4)c(N)c3cc2c1	n	n	n	n	n	n	x
Cc1cc([N+](=O)[O-])nn1CC(=O)NCCc1c[nH]c2ccccc12	n	n	n	n	n	n	x
COc1ccccc1NC(=S)NCc1ccc(Cl)cc1	n	u	n	n	n	n	x
COc1cc(N/N=C/c2ccccc2O)ncn1	28	8.9µM	33	n	n	n	u
COc1ccccc1/C=C1\SC(=S)N(CCC(=O)NC2=NCCS2)C1=O	n	4µM	n	n	n	n	n
CC(C)(C)N(Cc1ccccc1)C(=O)COC(=O)C1CCCCC1	x	3.2µM	x	n	x	n	n
CN(C)Cc1cc(C(C)(C)c2cc(CN(C)C)c(O)c(CN(C)C)c2)cc(CN(C)C)c1O	n	13µM	n	n	u	n	n
O=C(CC(Nc1ccc(F)cc1)c1ccccc1)c1ccccc1 (stereo not given)	31	3.2µM	91	n	n	n	n
Cc1cc(Cl)c(S(=O)(=O)N2CCSCC2)cc1OCC(=O)NC1CCCCC1	n	n	n	n	n	n	x
COc1cc2c(cc1OC)/C(=C/C(=O)c1ccccc1)NCC2	n	n	n	n	n	n	x
O=C(CCl)Nc1ccc(Oc2cnc3ccccc3n2)cc1	30	10µM	n	n	n	n	+
Cc1ccc(O)c(C2=Nc3ccccc3N=C(c3cccc(F)c3)C2)c1	x	x	x	x	n	x	x
C[C@]12c3[nH]c4cc(-c5ccco5)ccc4c3CCN1C(=O)[C@@H](CC(=O)NCCCn1ccnc1)C[C@@H]2C(=O)N1CCOCC1	x	u	x	u	x	n	n
CCc1nc(Nc2ccc(OC)c(OC)c2)c2nnn(Cc3ccccc3Cl)c2n1	n	18µM	n	n	n	n	+
Cc1ccccc1NC(=O)C(C)OC(=O)CNS(=O)(=O)c1ccc(C#N)cc1 (stereo not given)	x	u	x	n	u	n	n
Cc1cc(SCC(=O)N/N=C/c2ccc(O)cc2O)c(C)cc1Br	n	10µM	n	n	n	n	n
O=C(OCC(=O)N1CCN(c2ccccc2)CC1)c1cccs1	x	n	x	n	n	n	x
Clc1ccc(C=Cc2ccccn2)cc1	x	x	x	n	x	x	x
CC(C)CNC(=O)CCCc1c[nH]c2ccccc12	n	n	n	n	n	n	x
Cc1c(C)c2ccc(OCC(=O)Nc3ccc(CN4CCOCC4)cc3)cc2oc1=O	n	n	n	n	n	n	x
Cc1cc(C)c2c(NC(=O)CCl)nn(C)c2n1	n	11µM	n	n	n	n	+
O=C(CCn1c(=O)oc2ccccc21)NC1=NCCS1	n	u	n	n	n	n	n
SMILES	CHX counter	SARS PLpro yeast-1	Shiga toxin inh	AMA1 RON2 block	AmpC detergent	AmpC no deterg	SARS PLpro yeast-2
O=C1NC[C@H](Cc2ccccc2)N(CCc2cccc(F)c2)C1=O	n	n	n	n	n	n	x
CN(C)S(=O)(=O)c1ccc(C(=O)NCc2ccc3[nH]c4c(c3c2)CCCC4)cc1	n	3.5µM	n	n	u	28µM	+
O=C(CNC(=O)C1CCCCC1)NNC(=O)c1ccccc1Br	n	n	n	n	n	n	x
CC(OC(=O)CNC(=O)c1ccccc1)C(=O)Nc1ccc(S(=O)(=O)N2CCOCC2)cc1 (stereo not given)	x	u	x	n	n	n	n
CC(CNC(=O)CCCn1c(=O)c2cccn2c2ccc(F)cc21)c1ccccc1 (stereo not given)	x	x	x	x	n	x	x
Cc1cc(-c2nn(-c3ccccc3F)cc2CN2CCN(c3ccncc3)CC2)c(C)s1	n	n	n	n	n	n	x
COc1ccc(N=Cc2nc(-c3ccccc3)oc2OC(C)=O)cc1	n	n	n	n	n	n	x
CC(C)N1CCc2c(sc(NC(=O)c3nc4ccccc4s3)c2C(N)=O)C1	n	n	n	n	n	n	x
Cc1ccc(NC(=O)CSc2nnc(NC(=O)CN3CCOCC3)s2)cc1	n	n	n	n	n	n	x

Assay outcomes as filed in PubChem.
